Where “and” joins values, the source holds several entries; their conditions need not be identical. Equal entries are not always repeated. About 2,000 (36%) of roughly 5,500 compounds were called active. Another 18% or so got no clear call; they are omitted. Rule as the data show it: active = normalized growth mostly below about 0.91 (no sharp cut-off); inconclusive = no clear call, values can overlap the other calls; inactive = mostly above about 0.92. The list shows a part of the results.
Experiment: chemical genetic growth profiling, strain panel (AID 1159580);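 also: tested at 20 µM; growth read once vehicle control cultures reached saturation at 30 °C; 1 = growth at the plate median or of vehicle wells; lower values mean less growth of the strain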
Conditions: S. cerevisiae deletion strains, growth OD

Measured: normalized growth

COc1cc(C(=O)O)cc(OC)c1O
inactive: locus YBR021W, strain FUR4, stronger effect = lower value 1.08 | locus YBR229C, strain ROT2, stronger effect = lower value 0.951 | locus YCL029C, strain bik1, stronger effect = lower value 0.976 | locus YDL035C, strain GPR1, stronger effect = lower value 1.01 | locus YDL074C, strain BRE1, stronger effect = lower value 0.961 | locus YDL101C, strain DUN1, stronger effect = lower value 0.982 | locus YDL185W, strain tfp1, stronger effect = lower value 0.987 | locus YDL192W, strain arf1, stronger effect = lower value 0.98 | locus YDR101C, strain arx1, stronger effect = lower value 0.972 | locus YDR150W, strain NUM1, stronger effect = lower value 0.979 | locus YDR162C, strain NBP2, stronger effect = lower value 1.01 | locus YDR318W, strain mcm21, stronger effect = lower value 1 | locus YDR388W, stronger effect = lower value 0.978 | locus YDR502C, strain sam2, stronger effect = lower value 0.982 | locus YEL061C, strain CIN8, stronger effect = lower value 0.986 | locus YER110C, stronger effect = lower value 0.977 | locus YER155C, strain BEM2, stronger effect = lower value 1 | locus YER167W, strain BCK2, stronger effect = lower value 1 | locus YGL078C, strain dbp3, stronger effect = lower value 0.986 | locus YGL086W, strain mad1, stronger effect = lower value 0.978 | locus YGL248W, strain PDE1, stronger effect = lower value 0.985 | locus YGR135W, strain pre9, stronger effect = lower value 1.05 | locus YGR229C, strain SMI1, stronger effect = lower value 1.01 | locus YGR252W, strain gcn5, stronger effect = lower value 1.04 | locus YHR030C, strain SLT2, stronger effect = lower value 1.04 and 0.994 | locus YHR079C, strain IRE1 (second series), stronger effect = lower value 0.977 | locus YHR079C, strain IRE1, stronger effect = lower value 1.02 | locus YHR094C, strain hxt1, stronger effect = lower value 0.984 | locus YHR129C, strain ARP1, stronger effect = lower value 0.997 | locus YHR200W, strain rpn10, stronger effect = lower value 0.98 | locus YIL066C, strain RNR3, stronger effect = lower value 0.981 | locus YIL073C, strain SPO22, stronger effect = lower value 0.983 | locus YIL125W, strain kgd1, stronger effect = lower value 0.987 | locus YIR030C, strain dcg1, stronger effect = lower value 0.988 | locus YJL095W, strain BCK1, stronger effect = lower value 1.03 and 0.981 | locus YJL134W, strain LCB3, stronger effect = lower value 0.994 | locus YJL168C, strain set2, stronger effect = lower value 0.975 | locus YJL187C, strain SWE1 (second series), stronger effect = lower value 0.971 | locus YJR043C, strain POL32, stronger effect = lower value 0.991 | locus YJR066W, strain TOR1, stronger effect = lower value 0.96 | locus YJR075W, strain HOC1, stronger effect = lower value 0.997 | locus YKL009W, strain mrt4, stronger effect = lower value 0.983 | locus YKL068W, stronger effect = lower value 0.989 | locus YKL085W, strain MDH1 (second series), stronger effect = lower value 0.983 | locus YKL085W, strain MDH1, stronger effect = lower value 0.983 | locus YKR001C, strain vps1, stronger effect = lower value 0.981 | locus YLR039C, strain RIC1, stronger effect = lower value 0.952 | locus YLR058C, strain SHM2, stronger effect = lower value 0.98 | locus YLR102C, strain apc9, stronger effect = lower value 0.985 | locus YLR113W, strain HOG1, stronger effect = lower value 1.01 | locus YLR262C, strain YPT6, stronger effect = lower value 0.963 | locus YLR268W, strain sec22, stronger effect = lower value 0.991 | locus YLR330W, strain CHS5, stronger effect = lower value 0.996 | locus YLR342W, strain FKS1 (second series), stronger effect = lower value 1.05 | locus YLR371W, strain rom2, stronger effect = lower value 0.965 | locus YLR418C, strain cdc73, stronger effect = lower value 1.01 | locus YML016C, strain PPZ1, stronger effect = lower value 0.984 | locus YML032C, strain rad52, stronger effect = lower value 0.975 | locus YML124C, strain tub3, stronger effect = lower value 0.979 | locus YMR078C, strain ctf18, stronger effect = lower value 0.977 | locus YMR223W, strain ubp8, stronger effect = lower value 1.04 | locus YMR307W, strain GAS1, stronger effect = lower value 1.01 | locus YNL067W, strain RPL9B, stronger effect = lower value 0.962 | locus YNL128W, strain TEP1, stronger effect = lower value 0.989 | locus YNL183C, strain NPR1, stronger effect = lower value 0.979 | locus YNL233W, strain BNI4, stronger effect = lower value 0.982 | locus YNL250W, strain rad50, stronger effect = lower value 0.976 | locus YNL271C, strain bni1, stronger effect = lower value 0.987 | locus YNL298W, strain CLA4, stronger effect = lower value 0.994 | locus YNL307C, strain MCK1, stronger effect = lower value 0.987 | locus YNR052C, strain pop2, stronger effect = lower value 0.993 | locus YOL012C, strain htz1 1.1 | locus YOL147C, strain pex11, stronger effect = lower value 0.984 | locus YOR061W, strain CKA2, stronger effect = lower value 0.964 | locus YOR069W, strain VPS5, stronger effect = lower value 0.995 | locus YOR136W, strain idh2, stronger effect = lower value 0.971 | locus YOR144C, strain elg1, stronger effect = lower value 0.991 | locus YOR184W, strain ser1, stronger effect = lower value 0.992 | locus YOR231W, strain MKK1, stronger effect = lower value 1.04 | locus YOR316C, strain cot1, stronger effect = lower value 0.97 | locus YPL241C, strain CIN2, stronger effect = lower value 0.999 | locus YPL256C, strain CLN2, stronger effect = lower value 1.04 | locus YPR119W, strain clb2, stronger effect = lower value 0.97 | locus YPR141C, strain kar3, stronger effect = lower value 0.969 | locus YPR163C, strain tif3, stronger effect = lower value 0.989 | locus YPR167C, strain met16, stronger effect = lower value 0.988 | strain wtn01, stronger effect = lower value 1

Source: PubChem BioAssay AID1159580 (chemical genetic matrix, 2015)
